# Sampled rows, rich in hits. Any-hit rate of the full collection: about 3.6%.
# BoNT F protease – blocks Botulinum neurotoxin F light chain protease | 360,000 compounds, 0.22% hits | inhibition, % at 10 µM | AID 588497 | Multiplex microsphere protease cleavage assay, flow cytometry; in the data active = inhibition above about 35%, passing the limit was not always enough; inconclusive = no clear call, values can overlap the other calls; also: plate controls were buffer without enzyme for full effect and enzyme alone for no effect
# BoNT A protease – BoNT A light chain protease inhibition | inhibition, % at 10 µM | 360,000 compounds, 0.17% hits | multiplex microsphere protease substrate cleavage, flow cytometry | AID 588499; also: plate controls were buffer without enzyme for full effect and enzyme alone for no effect
# Bead autofluor – counter-screen for toxin protease inhibitors: compound fluorescence. 360,000 compounds, 3.1% hits. compound autofluorescence counterscreen, microsphere flow cytometry; stronger effect = higher value. fluorescence intensity (test concentration not listed); in the data active = fluorescence intensity above about 16000; inconclusive = no clear call, values can overlap the other calls
# MazF activator – increases E. coli MazEF RNase cleavage of RNA | FAM/BHQ RNA-DNA oligo cleavage fluorescence, 5 h | activation, % at 20 µM | 350,000 compounds, 0.32% hits; in the data active = activation above about 50%
# Anthrax LF prot – blocks Bacillus anthracis lethal factor protease; multiplex microsphere protease cleavage assay, LF; 360,000 compounds, 0.12% hits; inhibition, % at 10 µM; also: plate controls were buffer without enzyme for full effect and enzyme alone for no effect
# Starred values were filed as active, the others as inactive; ? = inconclusive; . = no result shown; + = active, no number; ! = a repeat was not active. Rule as the data show it, unless noted: active = inhibition above about 30%; inconclusive = no clear call, values can overlap the other calls; inactive = below that.
SMILES,BoNT F protease,BoNT A protease,Bead autofluor,MazF activator,Anthrax LF prot
CCOC(=O)C1CCCN(Cc2ccccc2OCC)C1 (stereo not given),0,3,19086*,-1,-4
Cn1c(=O)c2c(ncn2CC(=O)OCC(=O)NC2CCCc3ccccc32)n(C)c1=O (stereo not given),-3,?,22870*,2,-4
O=C(c1cccs1)N1CCN(C(=O)C2CCCO2)CC1 (stereo not given),-1,0,19685*,7,2
CCOC(=O)C(C)Sc1ncc(OC)c(=O)[nH]1 (stereo not given),30,4,3869,0,6
O=C(O)CCn1nnc(-c2cccs2)n1,.,.,.,3,.
CCn1c(SCC(=O)Nc2ccc3c(c2)OCCO3)nnc1-c1ccccn1,-31,-2,13400,-3,-2
Cc1ccccc1C(=O)NNC(=O)CCC(=O)Nc1cccc(Cl)c1C,4,1,1937,-1,-2
CC(=O)c1ccc(OCCCC(=O)N2CCN(S(=O)(=O)c3ccc(C(C)C)cc3)CC2)cc1,-14,-3,5710,-3,-4
C/C(=C\c1ccccc1)CN1CCN(C)CC1,3,-2,4300,-2,-13
CCOC(=O)c1c(C)[nH]c(C(=O)COC(=O)CN2C(=O)C3CCCCC3C2=O)c1C (stereo not given),-1,2,9323,-6,7
Cc1ccc2oc3nc(C)c(C(=O)Nc4cccc(C(F)(F)F)c4)cc3c(=O)c2c1,2,?,22965*,10,-3
Cn1c(CNc2ccc(O)cc2)nc2ccccc21,-6,-4,3241,105*,-11
c1ccc(-c2ccc(CN3CCN(c4ncccn4)CC3)cc2)cc1,-2,-1,16137*,-5,-12
Cn1c(=O)c2cc(NC(=O)Nc3ccccc3)ccc2n1Cc1ccccc1,6,0,3718,.,-4
O=C(NCCc1ccccc1F)C1CCCN1S(=O)(=O)c1ccc2ccccc2c1 (stereo not given),-3,0,20558*,-5,-4
COc1ccccc1N1C(C)=CC(=C(C#N)c2nc3ccccc3s2)C=C1C,25,57*,3142,-50,28
COc1ccccc1-c1nnc(SCC(=O)NCc2cccs2)n1N,-5,-1,4435,2,-3
CCC(C)n1c(S(=O)(=O)O)nc2ccccc21 (stereo not given),1,-1,22449*,-2,1
O=S(=O)(Nc1ccc(-c2nc3ccccc3o2)cc1)c1ccccc1,-7,?,23226*,-3,-3
CN(Cc1ccccc1)C(=O)CSc1nnc(-c2ccco2)n1-c1ccccc1,0,-2,19956*,12,-1
NC(=O)c1sc2nnc(-c3ccccc3)c(-c3ccccc3)c2c1N,?,-56,17320*,-12,-44
O=C(NCCOC(=O)c1ccccc1C(=O)OCCNC(=O)c1cccnc1)c1cccnc1,11,6,19258*,1,-12
O=C(Oc1ccc(-c2ccccc2)cc1)N1CCOCC1,-2,?,21166*,1,0
COc1ccc(N/C=C(\C#N)c2nc3ccccc3n2C)c(OC)c1,-9,-3,18044*,-24,-1
COc1cccc(N(C(=O)Cn2nnc(-c3ccc(C)cc3)n2)C(C(=O)NC(C)(C)C)c2c[nH]c3ccccc23)c1 (stereo not given),-9,-2,23333*,-3,-8
SMILES,BoNT F protease,BoNT A protease,Bead autofluor,MazF activator,Anthrax LF prot
CCOc1ccc(S(=O)(=O)NCCC(=O)N2CCN(c3ccccc3O)CC2)cc1,-3,2,4993,3,?
CC(NC(=O)COc1ccc(Br)cc1)C1CCCO1 (stereo not given),-1,0,4428,-6,-1
COc1ccc(N2CCN(C(=O)c3csc4ccccc34)CC2)cc1,-4,-1,16323*,7,-3
CCN(CC)CC(C)CNC(=O)CC(C(=O)N1CCc2ccccc21)n1ccnc1 (stereo not given),-10,-1,11413,0,-3
O=C(Nc1ccccn1)C1CCN(C(=O)Nc2ccccc2)CC1,.,.,.,2,.
Cc1nnc(NC(=O)c2ccc3c(c2)C(=O)N(CCC(C)C)C3=O)s1,-1,-1,20485*,3,0
Cc1nn(C)cc1/C=N\NC(=O)c1ccc2c(c1)c(C)c(C)n2Cc1ccccc1,-13,-1,3162,-8,-3
CC(=O)NNC(=O)CCC(=O)Nc1ccccc1,-9,-1,11331,2,-1
COc1ccc(OC)c(NC(=O)CCn2c(=S)[nH]c3ccccc3c2=O)c1,-5,0,5320,-11,-2
O=C(NCCc1ccccc1)C1Cc2c(-c3ccc(Cl)cc3)ccnc2O1 (stereo not given),0,0,3824,.,2
CCc1nnc(NS(=O)(=O)c2ccc(N3C(=O)C4CC=C(Cl)CC4C3=O)cc2)s1 (stereo not given),1,1,?,-8,-25

# Bioassay records as filed in PubChem BioAssay.
